This note sets out measurements from PubChem BioAssay AID743395 (Broad Institute, 2014).

Screen size: about 1,200 compounds; about 480 (40%) were called active. The rule behind the calls is not given here. So high a share suggests a set chosen from earlier hits. These entries were drawn from the full list. Measured potencies and affinities stand elsewhere.

A short description of the experiment: HepG2 cell cytotoxicity, dose response, cytotoxicity control, CellTiter-Glo luminescence, cherry-pick, set 2 (AID 743395).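 Note: 0% = neutral control wells and -100% = positive control wells.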 Particulars: HepG2 viability, CellTiter-Glo ATP luminescence, 72 h; series mostly up to 26 µM; activity change, negative = cytotoxicity: at the top concentration.
For the molecule `COc1ccc(S(=O)(=O)Nc2ccc3c(c2)C(=O)N([C@@H](C)CO)C[C@H](C)[C@H](CN(C)Cc2ccc(Cl)c(Cl)c2)OCCCC[C@@H](C)O3)cc1`, the “activity change, negative = cytotoxicity” value was 7.33% (inactive).

Regarding `Cc1ccc(S(=O)(=O)Nc2ccc3c(c2)C(=O)N([C@@H](C)CO)C[C@H](C)[C@H](CN(C)S(=O)(=O)c2ccc(Cl)cc2)OCCCC[C@@H](C)O3)cc1`, the “activity change, negative = cytotoxicity” value was 7.44% (inactive).

In the case of `COc1ccc(NC(=O)N(C)C[C@H]2Oc3c(cccc3N(C)C)C(=O)N([C@H](C)CO)C[C@H]2C)cc1`, the “activity change, negative = cytotoxicity” value is -8.08% (inactive).

Regarding `Cc1ccc(N2CC(C(=O)N(C)CC(=O)Nc3ccc(Cl)c(C(F)(F)F)c3)CC2=O)cc1` (stereo not drawn), the “activity change, negative = cytotoxicity” value is 11% (inactive).

Take `COc1ccc(OCC(=O)NNC(=O)CCc2ccccc2)cc1`: the “activity change, negative = cytotoxicity” value is 17.5% (inactive).

For `Cn1nc(C(=O)NNC(=O)CCOc2ccc(C(C)(C)C)cc2)c2ccccc2c1=O`, the “activity change, negative = cytotoxicity” value is -16.7% (inactive).

As to `O=c1cc(-c2ccccc2)[nH]c2ccc(F)cc12`, the “activity change, negative = cytotoxicity” value was -11.9% (inactive).

With `O=C(Nc1ccc(F)cc1)Nc1ccc(N2CCOCC2)c2nonc12`, the “activity change, negative = cytotoxicity” value was -14.1% (inactive).

For `COC(=O)c1ccc(C(=O)NC2CCCc3c2cnn3-c2ccc(C)c(C)c2)cc1` (stereo not drawn), the “activity change, negative = cytotoxicity” value was -8.84% (inactive).

Regarding `O=C(N/N=C/c1ccccc1OC(F)F)c1cc(-c2ccncc2)nc2ccccc12`, the “activity change, negative = cytotoxicity” value is -20.7% (inactive).

On to `O=C(CN1CCN(S(=O)(=O)c2ccc(F)c(Cl)c2)CC1)N1CCc2ccccc2C1`, for which the “activity change, negative = cytotoxicity” value was -20.4% (inactive).

On to `Cc1ccc(C)c(NC(=O)CSc2nc3c(c(=O)n2C)SC(C)C3)c1` (stereo not drawn), for which the “activity change, negative = cytotoxicity” value is -11.9% (inactive).

As to `COC(=O)c1c(-c2ccc(C)cc2)csc1NC(=O)c1c(-c2ccccc2)noc1C`, the “activity change, negative = cytotoxicity” value was -3.85% (inactive).

With `Cc1ccc(NC(=O)c2c(C)noc2C)cc1S(=O)(=O)N1CCOCC1`, the “activity change, negative = cytotoxicity” value was -6.83% (inactive).

With `O=C(CSc1nc2ccccc2n1-c1ccccc1)Nc1ncc(Cl)cc1Cl`, the “activity change, negative = cytotoxicity” value was -9.54% (inactive).

For `O=C(COc1ccc(F)cc1Cl)Nc1cccc(S(=O)(=O)N2CCCCCC2)c1`, the “activity change, negative = cytotoxicity” value is 1.09% (inactive).

For the molecule `O=S1(=O)CCN(C(CO)c2ccccc2)CC1` (stereo not drawn), the “activity change, negative = cytotoxicity” value was -12.1% (inactive).

For the molecule `COc1ccc(/C=C2\SC(=O)N(CCNC(=O)C3=COCCO3)C2=O)cc1`, the “activity change, negative = cytotoxicity” value was -18% (inactive).

As for `CC1(c2ccc3ccccc3c2)CCC(=O)O1` (stereo not drawn), the “activity change, negative = cytotoxicity” value was -3.36% (inactive).

Take `COc1ccc(S(=O)(=O)N2CCN(CCOc3ccccc3Cl)CC2)cc1OC`: the “activity change, negative = cytotoxicity” value is -28.1% (inactive).

As for `CCCCN1C(=O)/C(=C/C=C2\Oc3ccccc3N2CC)SC1=S`, the “activity change, negative = cytotoxicity” value was -19.4% (inactive).

For `COc1cc(/C=C2\SC(=S)N(NC(=O)c3ccncc3)C2=O)ccc1O`, the “activity change, negative = cytotoxicity” value is -8.91% (inactive).

Consider `O=C(CCNS(=O)(=O)c1cccc(C(F)(F)F)c1)NC1CC1`, for which the “activity change, negative = cytotoxicity” value was 2.26% (inactive).

With `Clc1ccc(CSc2nncn2-c2ccc3c(c2)OCCO3)cc1`, the “activity change, negative = cytotoxicity” value is -6.14% (inactive).

Turning to `COc1ccc(S(=O)(=O)N2CC[C@@H]3[C@@H](CO)Nc4ccc(-c5ccc(C#N)cc5)cc4[C@@H]32)cc1`, the “activity change, negative = cytotoxicity” value was -18.6% (inactive).

Turning to `O=C(c1cccnc1)N1CC[C@@H]2[C@H](CO)Nc3ccc(C4=CCCCC4)cc3[C@@H]21`, the “activity change, negative = cytotoxicity” value is -8.51% (inactive).

For `O=S(=O)(c1ccc(F)cc1)N1CC[C@@H]2[C@@H](CO)Nc3ccc(-c4ccc(F)cc4)cc3[C@@H]21`, the “activity change, negative = cytotoxicity” value is -28.2% (inactive).

As to `COc1ccc(S(=O)(=O)N2CC[C@@H]3[C@@H](CO)Nc4ccc(C5=CCCCC5)cc4[C@@H]32)cc1`, the “activity change, negative = cytotoxicity” value was -2.3% (inactive).
